This passage reports binding signal results from PMC10668032, “Altered binding affinity of SIX1-Q177R correlates with enhanced WNT5A and WNT pathway effector expression in Wilms tumor”.

Whole data set: some 33,000 sequences, median “e-score” near -0.05, cut for the highest 2% near 0.38. The sample holds the highest values, similar sequences and a random draw of the others, so the mix is not that of the screen.

The target of the experiment is T1, SIX1-Q177R homeodomain (human, UniProt Q15475 108-198, Q177R).
T1 sequence: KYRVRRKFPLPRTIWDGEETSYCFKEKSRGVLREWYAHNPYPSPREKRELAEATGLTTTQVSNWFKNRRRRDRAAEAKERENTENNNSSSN
The experiment can be described thus: universal protein binding microarray; Universal all-10-mer PBM (8x60K, AMADID 030236), 300 nM GST-tagged protein, Alexa Fluor 488 anti-GST; buffer, salt, pH and temperature not stated (as in Berger); high values mean tight binding. The settings on record: protein: ivt; tags: N-terminal GST; dsDNA, one strand shown. In a few lines: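 GST-tagged homeodomains were made by in vitro transcription/translation and quantified by anti-GST western blot against a recombinant GST standard curve. They were applied in duplicate at 300 nM final concentration to universal 'all 10-mer' protein binding microarrays (8×60K format). Binding was quantified as 8-mer E-scores with the Universal PBM Analysis Suite.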
Regarding ATCGGGCA, the binding signal is 0.195 ± 0.0164 E-score.

On to AGACCCTA, for which the binding signal came out at 0.195 ± 0.0142 E-score. Then ACCTACCC, with 0.252 ± 0.0152 E-score; and ACAGTACA, with 0.203 ± 0.0245 E-score.

For ACACGACA, the binding signal came to 0.404 ± 0.00581 E-score. For the sequence ATGGAGTC, the binding signal was 0.232 ± 0.0246 E-score. Then CTTGTGTC, with 0.168 ± 0.0605 E-score; and CAGAAGGG, with 0.157 ± 0.0162 E-score. The figure for CGATCCAC is 0.2384 ± 0.00175 E-score. Then ACGCCGCC, with 0.153 ± 0.0249 E-score; and CCCTACCC, with 0.185 ± 0.00683 E-score; and CGGCGTCA, with 0.219 ± 0.00435 E-score. Consider GGACACCC, for which the binding signal was 0.48 ± 0.00768 E-score. Turning to GTGCCAAC, the binding signal was 0.156 ± 0.0339 E-score. The figure for ATGGATAC is 0.278 ± 0.0318 E-score; for GCACCGTA it is 0.201 ± 0.0112 E-score; for AACACCTA it is 0.444 ± 0.00846 E-score. Then ACACGGAA, with 0.398 ± 0.0244 E-score; and AGGTGCAA, with 0.169 ± 0.04 E-score; and CACTGGTA, with 0.3128 ± 0.00191 E-score.

On to AACACTTG, for which the binding signal came to 0.336 ± 0.0307 E-score. Then GATACCAA, with 0.263 ± 0.0211 E-score. Then GACAACAC, with 0.386 ± 0.0047 E-score. In the case of AAGTGTGA, the binding signal is 0.188 ± 0.0231 E-score. Then GGGGTGCA, with 0.273 ± 0.0552 E-score; and CCCGTGTA, with 0.453 ± 0.00915 E-score.

Regarding CCCCTCGC, the binding signal is 0.169 ± 0.0263 E-score.

For CACGCGTG, the binding signal turned out to be 0.317 ± 0.0193 E-score. Then AACACTCG, with 0.337 ± 0.0357 E-score. The figure for GTGGTGTA is 0.481 ± 0.00765 E-score. Take GGAGTACC: the binding signal was determined as 0.218 ± 0.0355 E-score. Then CTGACACA, with 0.297 ± 0.0288 E-score; and CGTGTACC, with 0.4357 ± 0.00135 E-score. Then ACCCACGC, with 0.171 ± 0.00328 E-score; and AAGGTGTA, with 0.461 ± 0.0153 E-score; and GGTTAAAC, with 0.183 ± 0.0367 E-score. Then CTACAACA, with 0.161 ± 0.0103 E-score; and CGTAGCAC, with 0.17194 ± 0.000163 E-score; and GAGTACAC, with 0.4362 ± 0.00255 E-score. CGGGGATC: the binding signal is 0.212 ± 0.00313 E-score. With AGGGGTAA, the binding signal was 0.224 ± 0.0133 E-score. Then CACCCCAC, with 0.355 ± 0.0406 E-score; and CACCCGCC, with 0.339 ± 0.0104 E-score; and CCCTGAGG, with 0.177 ± 0.00892 E-score. Then CAACACGG, with 0.38 ± 0.0301 E-score; and ACTACGTG, with 0.21 ± 0.0113 E-score; and CAGTGTCG, with 0.444 ± 0.0154 E-score. In the case of GCGTGTCC, the binding signal was 0.412 ± 0.0188 E-score. The figure for AACGAGTG is 0.189 ± 0.0329 E-score; for ACACGCTC it is 0.384 ± 0.0032 E-score. The figure for CGGGGTTA is 0.22 ± 0.0181 E-score. Then ATACCCCA, with 0.254 ± 0.016 E-score; and AAGTAATC, with 0.163 ± 0.0142 E-score; and CCCTGTCC, with 0.152 ± 0.0156 E-score. For CTGGAAAC, the binding signal came out at 0.178 ± 0.0277 E-score.

For the sequence CTGATCCC, the binding signal turned out to be 0.232 ± 0.00636 E-score.

Take CGATACCA: the binding signal was determined as 0.321 ± 0.00519 E-score. The figure for GGTAAACA is 0.188 ± 0.00443 E-score; for ATCCCCCG it is 0.266 ± 0.0176 E-score; for CCGTGTTA it is 0.4236 ± 0.00253 E-score. Then GGAGAATA, with 0.193 ± 0.0325 E-score; and CCTCAACA, with 0.204 ± 0.0178 E-score; and ACCCCAGT, with 0.27 ± 0.0137 E-score. As for AATAGTGT, the binding signal is 0.355 ± 0.0289 E-score. The figure for GGGGTAAC is 0.293 ± 0.0173 E-score; for AACCCGGA it is 0.201 ± 0.0406 E-score. Then CAACACTC, with 0.36 ± 0.00549 E-score; and GGGTACAA, with 0.17 ± 0.0208 E-score; and ACCCGCGG, with 0.171 ± 0.0326 E-score. Turning to CACAGGAG, the binding signal was 0.168 ± 0.00689 E-score. The figure for ACACTTGG is 0.329 ± 0.018 E-score.

In the case of GGATACAC, the binding signal was found to be 0.424 ± 0.00693 E-score. Consider CACCCGTC, for which the binding signal stood at 0.338 ± 0.01 E-score. In the case of AGGTGTTG, the binding signal came to 0.448 ± 0.00602 E-score. Then GCACTACA, with 0.171 ± 0.00501 E-score; and AGTAACAC, with 0.424 ± 0.0116 E-score. Then CCCGCCGG, with 0.245 ± 0.0587 E-score; and GGATCACA, with 0.168 ± 0.0336 E-score; and AAACACTC, with 0.321 ± 0.0305 E-score. The figure for ACACCCGC is 0.4623 ± 0.00219 E-score; for CCTCCTAA it is 0.197 ± 0.00216 E-score.

As for ACACCCAC, the binding signal was found to be 0.4683 ± 0.00307 E-score. The figure for AGCGGGTA is 0.158 ± 0.0257 E-score; for AACGAACA it is 0.208 ± 0.0231 E-score; for CCCACACG it is 0.2877 ± 0.0011 E-score. Then CACCACGA, with 0.28 ± 0.0196 E-score; and ACCACTAC, with 0.178 ± 0.00318 E-score. Then GGGTCGAA, with 0.182 ± 0.0133 E-score. As for CGGAACAC, the binding signal amounted to 0.411 ± 0.0112 E-score. Regarding TACCCCCA, the binding signal amounted to 0.304 ± 0.00484 E-score.

Consider GCGGATAC, for which the binding signal stood at 0.2681 ± 0.00246 E-score.

As to GTATACAA, the binding signal was 0.155 ± 0.0122 E-score. Take AAGGATAC: the binding signal was 0.275 ± 0.00871 E-score.

As to GAGGGTGC, the binding signal came out at 0.237 ± 0.0114 E-score. Then GGCGAACA, with 0.198 ± 0.0404 E-score; and CACTAGGG, with 0.201 ± 0.0297 E-score.

On to AGGATACT, for which the binding signal came to 0.167 ± 0.0416 E-score. Then CCAAGCGG, with 0.162 ± 0.00467 E-score; and AGACACCC, with 0.469 ± 0.00936 E-score. The figure for CTACACTA is 0.401 ± 0.013 E-score. Then CCTATAAC, with 0.194 ± 0.0389 E-score; and AGGCAGGA, with 0.158 ± 0.0089 E-score; and GGTGTGGA, with 0.369 ± 0.0214 E-score.

Turning to CACCAAAC, the binding signal amounted to 0.283 ± 0.0195 E-score. Then ATCTGACA, with 0.275 ± 0.0351 E-score; and TATCGTCA, with 0.211 ± 0.012 E-score; and CCCCCAGG, with 0.213 ± 0.0301 E-score.

Consider AATCCACA, for which the binding signal stood at 0.155 ± 0.0214 E-score.

As for GTGTGCAA, the binding signal came out at 0.252 ± 0.0153 E-score. The figure for CGGTGTGC is 0.381 ± 0.0324 E-score; for ACCCGCCC it is 0.243 ± 0.0168 E-score; for ATACTCCG it is 0.195 ± 0.0283 E-score. For the sequence ACCCCTTG, the binding signal is 0.237 ± 0.00827 E-score. The figure for AAAGGTGT is 0.452 ± 0.0138 E-score; for ACACAAGG it is 0.155 ± 0.0571 E-score; for AACTCCGG it is 0.161 ± 0.0108 E-score. The figure for CGGGTGTC is 0.487 ± 0.00672 E-score; for ACCATCAG it is 0.181 ± 0.0146 E-score. For CCCCATGC, the binding signal is 0.201 ± 0.0118 E-score. The figure for AGTGTTTC is 0.299 ± 0.0238 E-score. The figure for ACACTTCC is 0.349 ± 0.026 E-score. Then ACACTAGC, with 0.364 ± 0.0183 E-score. With AAAGACAC, the binding signal came out at 0.425 ± 0.0124 E-score. Then CGGGTTAC, with 0.159 ± 0.0432 E-score; and CACCATTA, with 0.266 ± 0.00672 E-score; and CACTTGAC, with 0.258 ± 0.0158 E-score. The figure for ACAGCACC is 0.1838 ± 0.000898 E-score; for GACACAAA it is 0.224 ± 0.11 E-score. The figure for AGGGGTTC is 0.193 ± 0.0251 E-score; for ACCCCCCG it is 0.329 ± 0.0392 E-score.

Turning to CACCAGCG, the binding signal was 0.22 ± 0.0046 E-score. The figure for CCCGTAGG is 0.178 ± 0.00511 E-score; for AGGGTTAC it is 0.162 ± 0.0418 E-score.

CCGTGCTC: the binding signal was found to be 0.226 ± 0.0264 E-score. Then CACTAAGA, with 0.17 ± 0.0243 E-score; and TGATACCA, with 0.325 ± 0.0116 E-score. Then AATGCACC, with 0.162 ± 0.026 E-score; and TCACACGA, with 0.226 ± 0.00234 E-score. On to CCGCGAAA, for which the binding signal worked out at 0.167 ± 0.0237 E-score. The figure for GTAGTGTA is 0.427 ± 0.00906 E-score; for AGTGCACA it is 0.171 ± 0.00742 E-score; for CCCCCATA it is 0.192 ± 0.0334 E-score. As to ACACACGT, the binding signal is 0.27 ± 0.0195 E-score. The figure for ACAAACAC is 0.379 ± 0.0204 E-score; for CTAGTACA it is 0.245 ± 0.0089 E-score; for GTAGAGTA it is 0.2533 ± 0.000997 E-score. The figure for ACGCTGGG is 0.154 ± 0.0213 E-score; for CTAACACA it is 0.209 ± 0.00581 E-score; for TCGTGACA it is 0.329 ± 0.0128 E-score. The figure for GACACGTA is 0.39 ± 0.0131 E-score; for CCTCTCGA it is 0.17 ± 0.0627 E-score.

AACTAACA: the binding signal is 0.2417 ± 0.000339 E-score. For the sequence ACACCACT, the binding signal is 0.4835 ± 0.00239 E-score. The figure for CGATACCC is 0.411 ± 0.012 E-score. Take GCGTGTGA: the binding signal is 0.347 ± 0.0138 E-score. The figure for TGACGACA is 0.212 ± 0.00725 E-score; for GCAACACC it is 0.4669 ± 0.000587 E-score. The figure for TACACTGA is 0.394 ± 0.0104 E-score. The figure for CGCGTCAG is 0.154 ± 0.00463 E-score; for GACCCCGC it is 0.248 ± 0.0275 E-score; for ACATCGTG it is 0.151 ± 0.0256 E-score. As for AACCCGGG, the binding signal came to 0.244 ± 0.0275 E-score. On to CCTGAACA, for which the binding signal worked out at 0.254 ± 0.00385 E-score. The figure for CCGTGACA is 0.307 ± 0.00911 E-score; for ACACACCG it is 0.428 ± 0.0122 E-score. Then AGGATACC, with 0.337 ± 0.0124 E-score; and AAGGGGTA, with 0.2871 ± 0.000587 E-score. Turning to ACCAACTC, the binding signal amounted to 0.169 ± 0.01 E-score. Then GACACGAA, with 0.331 ± 0.0274 E-score; and TAGAGTCA, with 0.196 ± 0.0118 E-score. Regarding ACCAGAGT, the binding signal was 0.16 ± 0.0333 E-score.

Take GTGCTGTA: the binding signal amounted to 0.164 ± 0.0245 E-score. On to CACGAGAA, for which the binding signal worked out at 0.2024 ± 0.00175 E-score.

Take CCCCATGA: the binding signal turned out to be 0.151 ± 0.00929 E-score. For GTATCTGA, the binding signal turned out to be 0.236 ± 0.00609 E-score.
